Reference: the supplement of paper PMC7057948, “A genome-wide approach for identification and characterisation of metabolite-inducible systems” (Nature Communications, 2020)

What follows are compounds tested on BadR/P_H16_RS27200 cyclohexanecarboxylate biosensor (pEH159) (assay: relative induction of RFP reporter vs primary effector (background-corrected); higher = stronger activation of the biosensor). Conditions: inducer concentration 5 mM; 6 h; Cupriavidus necator H16; minimal medium + 0.4% gluconate.
Method: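 C. necator H16 strains, each carrying one of 21 transcription factor/inducible promoter–mRFP biosensor plasmids, were grown in minimal medium in 96-well plates (robotic platform). Each was exposed to 46 structurally or metabolically related compounds at 5 mM at 30 °C. OD-normalised RFP fluorescence was read 6 h later and expressed as relative induction (%) = 100 × (FL compound − FL uninduced)/(FL primary inducer − FL uninduced); mean of n=4.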
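Further: RFP excited at 585 nm with emission read at 620 nm, culture medium blanks subtracted from fluorescence and absorbance prior to normalisation.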

| Compound | relative induction of RFP reporter [%] |
| --- | --- |
| N[C@@H](CC(=O)O)C(=O)O [L-aspartate] | -0.282 |
| CC(=O)CCC(=O)O [levulinic acid] | 0.15 |
| O=S(=O)(O)CCO [isethionate] | 0.494 |
| O=C(O)c1c(O)cccc1O [2,6-dihydroxybenzoate] | 0.241 |
| C[C@H](N)C(=O)O [L-alanine] | -0.206 |
| NC(=O)CC[C@H](N)C(=O)O [L-glutamine] | -0.359 |
| O=C(O)c1ccc(O)cc1 [4-hydroxybenzoate] | 0.236 |
| O=C(O)C(O)C(=O)O [tartronic acid] | -0.292 |
| O=C(O)C1CCCC1 [cyclopentane-1-carboxylate] | 10.9 |
| O=C(O)[C@@H](O)[C@@H](O)[C@H](O)[C@@H](O)C(=O)O [glucarate] | -0.576 |
| CC(N)CC(=O)O (stereo not given) [3-aminobutanoate] | -0.361 |
| NCCc1ccc(O)c(O)c1 [dopamine] | 1.95 |
| O=CC(=O)O [glyoxylate] | -0.137 |
| O=c1cc[nH]c(=O)[nH]1 [uracil] | -0.342 |
| NCCS(=O)(=O)O [taurine] | -0.635 |
| O=C(O)C[C@H](O)C(=O)O [L-malate] | -0.0424 |
| O=C(O)CC(CC(=O)O)C(=O)O [tricarballylate] | -0.288 |
| Oc1cccc(O)c1 [resorcinol] | 0.33 |
| O=C(O)CNC(=O)c1ccccc1 [N-benzoylglycine] | -0.675 |
| C[C@H](O)C(=O)O [L-lactate] | 0.636 |

| Compound | relative induction of RFP reporter [%] |
| --- | --- |
| NC(C(=O)O)c1ccccc1 (racemic) [D,L-2-phenylglycine] | -0.673 |
| Oc1ccccc1 [phenol] | -0.423 |
| O=c1[nH]cnc2nc[nH]c12 [hypoxanthine] | -0.186 |
| OC[C@@H](O)[C@@H](O)[C@H](O)[C@H](O)CO [D-mannitol] | -0.47 |
| Oc1ccc(O)cc1 [hydroquinone] | 4.02 |
| O=C(O)/C=C/C(=O)O [fumarate] | -0.161 |
| NCC(O)C(=O)O (stereo not given) [3-amino-2-hydroxypropanoate] | 0.0183 |
| O=C(O)/C=C\C=C/C(=O)O [cis,cis-muconate] | -0.641 |
| Cn1cnc2c1c(=O)[nH]c(=O)n2C [theobromine] | 0.638 |
| C[C@@H](O)C(=O)O [D-lactate] | -0.262 |
| N[C@@H](Cc1c[nH]c2ccccc12)C(=O)O [L-tryptophan] | -0.253 |
| O=C(O)c1cccnc1 [nicotinate] | -0.229 |
| O=C(O)CC(=O)C(=O)O [oxaloacetate] | -0.113 |
| NCC(N)C(=O)O (stereo not given) [2,3-diaminopropanoate] | -0.224 |
| O=C(O)C1=C[C@@H](O)[C@@H](O)[C@H](O)C1 [shikimate] | 0.552 |
| Cn1c(=O)c2c(ncn2C)n(C)c1=O [caffeine] | -0.151 |
| CCCC(=O)O [butyric acid] | 0.491 |
| O=C(O)c1cc(=O)c2ccccc2[nH]1 [kynurenate] | -0.549 |
| O=C(O)C(O)c1ccccc1 (stereo not given) [mandelic acid] | 0.747 |
| O=C(O)CCC(=O)O [succinate] | -0.371 |
